Experiment [1] in a line: ATG_GLI_CIS: Attagene CIS-FACTORIAL HepG2 Assay for human Zinc Finger Protein GLI1 (AID 2282945). Particulars: HepG2, Attagene cis-factorial reporter mRNA, GLI element; actives raise or lower the signal. In short, it runs like this: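 Bidirectional curve fits relative to DMSO, using reporter mRNA levels from RT-PCR plus capillary electrophoresis. Cells were HepG2 transiently carrying cis-regulated reporter constructs, harvested 24 h after dosing.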

Experiment [2] has as its target Bile acid receptor (Homo sapiens) (UniProt Q96RI1). Description: ATG_IR1_CIS: Attagene CIS-FACTORIAL HepG2 Assay for human Nuclear Receptor Subfamily 1 Group H Member 4 (NR1H4), IR1 submotif (AID 2282946). Particulars: IR1 reporter transcription, actives raise or lower the signal. In short, it runs like this:
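HepG2 cells transiently transfected with multiplexed cis-element reporter units read endogenous transcription factor activity. After 24 h compound exposure, reporter mRNA was quantified by RT-PCR, fluorescent labelling, HpaI digestion and capillary electrophoresis; bidirectional fitting versus DMSO baseline.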

Experiment [3] can be described thus: ATG_GRE_CIS: Attagene CIS-FACTORIAL HepG2 Assay for human Glucocorticoid Response Elements (GRE) (AID 2282947). The settings on record: HepG2 GRE cis-reporter, Attagene multiplex mRNA; actives raise or lower the signal. In short, it runs like this: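 Multiplexed cis-reporter mRNA induction, HepG2, 24 h post-dose. RT-PCR, FAM-labelled, HpaI-digested amplicons by CE. Bidirectional fit vs DMSO.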

The nature of experiment [4]: ATG_ISRE_CIS: Attagene CIS-FACTORIAL HepG2 Assay for human Interferon Regulatory Factor 1 (IRF1) binding to an Interferon-Stimulated Response Element (ISRE) (AID 2282948). The settings on record: HepG2 ISRE cis-reporter (Attagene), mRNA transcription readout; actives raise or lower the signal. The procedure, abridged:
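Endogenous transcription factor activity read as reporter transcript abundance via RT-PCR and capillary electrophoresis. HepG2 cells transiently transfected, 24 h chemical exposure. Gain or loss fitted against DMSO baseline.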

Experiment [5] is described as follows: ATG_M_32_CIS: Attagene CIS-FACTORIAL HepG2 Assay for M32 Transcription Factor (Internal Marker) (AID 2282949).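 Further: background control marker of the multiplexed CIS panel rather than a real target.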 The settings on record: HepG2 Attagene cis-factorial M32 reporter, mRNA; actives raise or lower the signal. The procedure, abridged:
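Using DMSO as baseline, bidirectional curve fits were applied to reporter mRNA signals. These came from transiently transfected HepG2 cells exposed for 24 h, with RNA analysed by RT-PCR, FAM primer extension, HpaI digestion and CE.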

The nature of experiment [6]: ATG_M_06_CIS: Attagene CIS-FACTORIAL HepG2 Assay for M06 Transcription Factor (Internal Marker) (AID 2282950). The settings on record: HepG2 Attagene CIS-FACTORIAL M06 internal marker reporter; actives raise or lower the signal. In short, it runs like this: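 One of many multiplexed endpoints: HepG2 reporter mRNA after 24 h dosing, detected by RT-PCR and capillary electrophoresis fluorescence; gain or loss of signal analysed against DMSO.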

The target of experiment [7] is Hypoxia-inducible factor 1-alpha (Homo sapiens) (UniProt Q16665). Description: ATG_HIF1a_CIS: Attagene CIS-FACTORIAL HepG2 Assay for human Hypoxia Inducible Factor 1 (HIF1A) (AID 2282951). The settings on record: HepG2 Attagene cis-factorial HIF1a reporter transcription; actives raise or lower the signal. In short, it runs like this:
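After 24 h chemical exposure of reporter-transfected HepG2 cells, reporter cDNA was PCR-amplified, labelled by 6-FAM primer extension (2 min 95 C, 20 s 68 C, 10 min 72 C), HpaI-cut (2 h, 37 C) and analysed by CE.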

The target in experiment [8] is Hepatocyte nuclear factor 6 (Homo sapiens) (UniProt Q9UBC0). Description: ATG_HNF6_CIS: Attagene CIS-FACTORIAL HepG2 Assay for human Hepatocyte Nuclear Factor 6 (HNF6) (AID 2282952). The settings on record: HepG2 Attagene cis-factorial HNF6 reporter transcription; actives raise or lower the signal. In short, it runs like this:
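Using cis-element reporters in HepG2 liver cells, the assay tracks endogenous factor-driven transcription 24 h post-dosing. Signal comes from 6-FAM-labelled, HpaI-digested RT-PCR fragments, with gain or loss scored against DMSO.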

In experiment [9] the target is Heat shock factor protein 1 (Homo sapiens) (UniProt Q00613). Description: ATG_HSE_CIS: Attagene CIS-FACTORIAL HepG2 Assay for human Heat Shock Transcription Factor 1 (HSE) (AID 2282953). The settings on record: HepG2 HSE cis-reporter, Attagene RNA transcription; actives raise or lower the signal. In short, it runs like this:
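Using HepG2 with transfected cis-driven reporter constructs, compound effects on endogenous factor activity are scored as reporter mRNA change at 24 h. Detection: RT-PCR, HpaI digestion, capillary electrophoresis; bidirectional fitting to DMSO.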

The nature of experiment [10]: ATG_MRE_CIS: Attagene CIS-FACTORIAL HepG2 Assay for human Metal Responsive Element (MRE) (AID 2282954). Particulars: HepG2 MRE cis-reporter transcription, Attagene multiplex; actives raise or lower the signal. The procedure, abridged:
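Multiplexed cis-reporter assay in human HepG2 liver cells, 24 h incubation with test chemical. Reporter transcripts measured by RT-PCR and capillary electrophoresis; values from bidirectional curve fitting versus DMSO.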

Experiment [11] is described as follows: ATG_PBREM_CIS: Attagene CIS-FACTORIAL HepG2 Assay for human Phenobarbital-responsive Enhancer Module (PBREM) (AID 2282955). Particulars: HepG2 PBREM cis-reporter, Attagene multiplexed transcription; actives raise or lower the signal. In short, it runs like this: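 Measures endogenous factor action on a phenobarbital-responsive enhancer module. HepG2 transiently carrying cis reporters, 24 h treatment, mRNA read-out by RT-PCR plus capillary electrophoresis.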

Experiment [12] has as its target Paired box protein Pax-6 (Homo sapiens) (UniProt P26367). As to the kind of experiment: ATG_Pax6_CIS: Attagene CIS-FACTORIAL HepG2 Assay for human Paired Box 6 (PAX6) (AID 2282956). Particulars: HepG2 CIS-FACTORIAL PAX6 reporter transcription, RNA readout; actives raise or lower the signal. The procedure, abridged: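 Read-out is reporter transcript level, measured by RT-PCR with fluorescent primer extension and capillary electrophoresis after 24 h dosing of transfected HepG2 cells. Activity in either direction fitted relative to DMSO control.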

Experiment [13] can be described thus: ATG_PXRE_CIS: Attagene CIS-FACTORIAL HepG2 Assay for human Pregnane X Receptor Element (PXRE) (AID 2282957). Particulars: HepG2 Attagene CIS-FACTORIAL PXRE reporter, mRNA; actives raise or lower the signal. In short, it runs like this:
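Using HepG2 transfected with multiple reporter transcription units, endogenous factor-driven transcription was scored as reporter mRNA after 24 h exposure.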

A short description of experiment [14]: ATG_PPRE_CIS: Attagene CIS-FACTORIAL HepG2 Assay for human Peroxisome Proliferator-activated Response Element (PPRE) (AID 2282958). Particulars: HepG2 PPRE cis-element reporter, Attagene transcription factor profiling; actives raise or lower the signal. In short, it runs like this: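 PPRE activity in HepG2: transient cis-reporter transfection, 24 h compound incubation, reporter mRNA by RT-PCR and CE fluorescence; gain/loss fitted against DMSO.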

A short description of experiment [15]: ATG_RORE_CIS: Attagene CIS-FACTORIAL HepG2 Assay for human RAR-related Orphan Receptor Element (RORE) (AID 2282959). The settings on record: HepG2 Attagene cis-factorial RORE reporter, mRNA; actives raise or lower the signal. The procedure, abridged:
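A 24-hour exposure of transfected HepG2 hepatoma cells precedes RNA isolation and reporter RT-PCR. Labeled products are digested with HpaI and resolved by capillary electrophoresis, with gain or loss of signal scored relative to DMSO.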

Experiment [16] in a line: ATG_Sox_CIS: Attagene CIS-FACTORIAL HepG2 Assay for human SRY-box transcription factor (SOX) (AID 2282960). The settings on record: HepG2 Attagene cis-factorial SOX reporter, mRNA; actives raise or lower the signal. In short, it runs like this:
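HepG2, cis reporter units, 24 h exposure. Reporter mRNA: RT-PCR → FAM labelling → HpaI → CE fluorescence. Bidirectional fit vs DMSO.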

Experiment [17] concerns the target Transcription factor Sp1 (Homo sapiens) (UniProt P08047). Description: ATG_Sp1_CIS: Attagene CIS-FACTORIAL HepG2 Assay for human Specificity Protein 1 (Sp1) (AID 2282961). Particulars: HepG2 Sp1 cis-reporter transcription, actives raise or lower the signal. In short, it runs like this: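 Liver-derived HepG2 cells, cis-element reporter library, 24 h treatment; RNA isolated, cDNA amplified with reporter-specific primers, FAM-labeled fragments sized on capillary analyzer. DMSO baseline, bidirectional curve fit.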

A short description of experiment [18]: ATG_SREBP_CIS: Attagene CIS-FACTORIAL HepG2 Assay for human Sterol Regulatory Element Binding (SREBP) (AID 2282962). The settings on record: HepG2 Attagene cis-factorial SREBP reporter, mRNA; actives raise or lower the signal. In short, it runs like this: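 Endogenous SREBP activity read as cis-element-driven reporter transcript in transiently transfected HepG2, 24 h post-dosing; quantified via RT-PCR plus capillary electrophoresis of fluorescent fragments. Gain or loss of signal fitted relative to DMSO baseline.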

Experiment [19] has as its target Signal transducer and activator of transcription 3 (Homo sapiens) (UniProt P40763). As to the kind of experiment: ATG_STAT3_CIS: Attagene CIS-FACTORIAL HepG2 Assay for human Signal Transducer and Activator of Transcription 3 (STAT3) (AID 2282963). Particulars: HepG2, Attagene cis-factorial STAT3 reporter transcription; actives raise or lower the signal. The procedure, abridged:
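Cis-factorial format: endogenous transcription factors in HepG2 drive transfected reporter units. After 24 h treatment, reporter RNA was reverse-transcribed, amplified, FAM-labelled and HpaI-digested before CE analysis; activity scored in both directions against DMSO.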

Experiment [20] can be described thus: ATG_TA_CIS: Attagene CIS-FACTORIAL HepG2 Assay for human TA Basal Promoter (AID 2282964). The settings on record: HepG2 Attagene CIS-factorial TA basal promoter reporter; actives raise or lower the signal. The procedure, abridged: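 Transient MRTU transfection of HepG2 preceded 24 h compound exposure. Reporter mRNA levels were then read by RT-PCR with capillary electrophoresis, and this background-control endpoint was fitted bidirectionally to DMSO.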

Outcome and AC50 data for five compounds are collected here from PubChem BioAssay (EPA / NIEHS).

Where “and” joins values, the source holds several entries; their conditions need not be identical. Equal entries are not always repeated. Where a structure was tested more than once in an assay, its records may differ in their call. Calls of active or inactive are those of the source. How the source made its calls: active means hit-call score of the fitted dose curve at least 0.9, where 1 is the maximum; inactive means score below 0.9.

Chain of Hepatocyte nuclear factor 6 (Homo sapiens) (Q9UBC0 whole entry, looked up, the tested form may be a part): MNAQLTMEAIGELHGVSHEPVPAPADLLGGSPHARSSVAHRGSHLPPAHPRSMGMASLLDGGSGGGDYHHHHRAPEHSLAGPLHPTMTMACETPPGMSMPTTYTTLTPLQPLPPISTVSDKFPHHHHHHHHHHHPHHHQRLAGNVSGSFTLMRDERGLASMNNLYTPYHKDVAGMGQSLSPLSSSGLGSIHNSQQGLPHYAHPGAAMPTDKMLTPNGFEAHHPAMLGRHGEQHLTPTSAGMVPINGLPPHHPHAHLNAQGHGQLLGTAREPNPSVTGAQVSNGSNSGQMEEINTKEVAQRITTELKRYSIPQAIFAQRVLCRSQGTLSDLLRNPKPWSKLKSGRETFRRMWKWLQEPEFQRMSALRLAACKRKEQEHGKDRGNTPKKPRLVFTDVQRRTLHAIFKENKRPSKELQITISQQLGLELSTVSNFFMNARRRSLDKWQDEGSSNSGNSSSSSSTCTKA
Chain of Paired box protein Pax-6 (Homo sapiens) (P26367 whole entry, looked up): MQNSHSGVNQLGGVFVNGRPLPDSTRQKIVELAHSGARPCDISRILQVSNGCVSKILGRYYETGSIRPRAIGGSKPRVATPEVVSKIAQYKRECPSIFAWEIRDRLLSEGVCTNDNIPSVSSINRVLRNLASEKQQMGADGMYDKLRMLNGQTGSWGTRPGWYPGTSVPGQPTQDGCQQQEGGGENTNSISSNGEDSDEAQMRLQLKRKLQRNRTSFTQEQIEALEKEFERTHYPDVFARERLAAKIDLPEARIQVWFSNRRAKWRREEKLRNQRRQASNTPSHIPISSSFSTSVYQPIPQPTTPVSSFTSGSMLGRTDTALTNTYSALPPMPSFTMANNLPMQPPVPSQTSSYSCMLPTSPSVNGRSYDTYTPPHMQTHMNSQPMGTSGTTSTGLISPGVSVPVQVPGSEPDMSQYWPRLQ
Chain of Transcription factor Sp1 (Homo sapiens) (P08047 whole entry, looked up, the tested form may be a part): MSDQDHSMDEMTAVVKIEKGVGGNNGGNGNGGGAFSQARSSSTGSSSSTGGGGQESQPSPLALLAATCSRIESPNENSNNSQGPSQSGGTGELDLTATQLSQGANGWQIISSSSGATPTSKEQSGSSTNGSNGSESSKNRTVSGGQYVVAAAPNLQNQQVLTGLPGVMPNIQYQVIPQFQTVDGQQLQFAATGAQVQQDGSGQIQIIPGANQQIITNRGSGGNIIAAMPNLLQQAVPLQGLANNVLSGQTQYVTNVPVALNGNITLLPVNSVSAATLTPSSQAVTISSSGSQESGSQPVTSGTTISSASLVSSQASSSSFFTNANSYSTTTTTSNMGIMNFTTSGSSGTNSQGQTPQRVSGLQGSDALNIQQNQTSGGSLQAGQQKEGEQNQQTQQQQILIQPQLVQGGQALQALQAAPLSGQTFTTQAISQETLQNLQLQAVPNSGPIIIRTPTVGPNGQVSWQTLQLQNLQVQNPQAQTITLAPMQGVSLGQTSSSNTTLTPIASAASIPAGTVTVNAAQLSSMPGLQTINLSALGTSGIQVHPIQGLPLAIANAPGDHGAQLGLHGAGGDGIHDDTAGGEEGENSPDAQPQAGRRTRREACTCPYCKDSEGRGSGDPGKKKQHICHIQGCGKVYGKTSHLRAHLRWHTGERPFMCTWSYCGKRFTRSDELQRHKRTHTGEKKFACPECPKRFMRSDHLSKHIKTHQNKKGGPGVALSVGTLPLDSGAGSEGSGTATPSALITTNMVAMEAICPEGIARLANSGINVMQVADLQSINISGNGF
Chain of Heat shock factor protein 1 (Homo sapiens) (Q00613 whole entry, looked up): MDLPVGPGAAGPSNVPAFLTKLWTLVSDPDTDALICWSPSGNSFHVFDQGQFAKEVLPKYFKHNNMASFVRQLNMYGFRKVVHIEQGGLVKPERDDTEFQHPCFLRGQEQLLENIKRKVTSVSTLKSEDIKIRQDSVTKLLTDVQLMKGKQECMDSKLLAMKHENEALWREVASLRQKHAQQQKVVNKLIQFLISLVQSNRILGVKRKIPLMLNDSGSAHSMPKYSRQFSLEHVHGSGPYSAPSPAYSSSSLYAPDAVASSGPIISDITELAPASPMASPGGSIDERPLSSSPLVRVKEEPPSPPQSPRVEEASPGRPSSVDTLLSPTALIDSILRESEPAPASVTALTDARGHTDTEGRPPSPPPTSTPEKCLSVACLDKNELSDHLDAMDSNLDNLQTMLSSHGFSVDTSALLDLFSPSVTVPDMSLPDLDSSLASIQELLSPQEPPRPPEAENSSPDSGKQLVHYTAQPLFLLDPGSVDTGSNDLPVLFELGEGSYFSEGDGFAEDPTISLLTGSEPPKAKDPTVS
Chain of Hypoxia-inducible factor 1-alpha (Homo sapiens) (Q16665 whole entry, looked up): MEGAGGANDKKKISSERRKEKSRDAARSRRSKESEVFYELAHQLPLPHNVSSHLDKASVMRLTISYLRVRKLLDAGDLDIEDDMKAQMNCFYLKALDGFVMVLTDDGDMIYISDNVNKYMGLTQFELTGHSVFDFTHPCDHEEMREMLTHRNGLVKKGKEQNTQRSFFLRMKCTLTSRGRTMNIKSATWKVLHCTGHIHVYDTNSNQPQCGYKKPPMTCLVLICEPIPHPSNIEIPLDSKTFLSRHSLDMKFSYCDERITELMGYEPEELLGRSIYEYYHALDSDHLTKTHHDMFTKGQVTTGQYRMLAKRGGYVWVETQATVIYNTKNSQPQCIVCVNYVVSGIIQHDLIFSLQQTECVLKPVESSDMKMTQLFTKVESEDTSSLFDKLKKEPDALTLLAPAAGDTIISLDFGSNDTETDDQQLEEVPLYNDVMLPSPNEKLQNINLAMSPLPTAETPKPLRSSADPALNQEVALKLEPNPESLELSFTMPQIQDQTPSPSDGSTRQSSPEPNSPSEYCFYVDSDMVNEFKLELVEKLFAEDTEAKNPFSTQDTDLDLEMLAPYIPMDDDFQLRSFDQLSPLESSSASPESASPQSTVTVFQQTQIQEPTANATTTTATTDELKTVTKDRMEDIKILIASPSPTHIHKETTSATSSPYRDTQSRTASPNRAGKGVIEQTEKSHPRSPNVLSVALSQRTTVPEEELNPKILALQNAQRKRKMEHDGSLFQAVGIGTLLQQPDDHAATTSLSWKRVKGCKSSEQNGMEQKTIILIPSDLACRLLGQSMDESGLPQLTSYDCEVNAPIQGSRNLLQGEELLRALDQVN
Chain of Signal transducer and activator of transcription 3 (Homo sapiens) (P40763 whole entry, looked up): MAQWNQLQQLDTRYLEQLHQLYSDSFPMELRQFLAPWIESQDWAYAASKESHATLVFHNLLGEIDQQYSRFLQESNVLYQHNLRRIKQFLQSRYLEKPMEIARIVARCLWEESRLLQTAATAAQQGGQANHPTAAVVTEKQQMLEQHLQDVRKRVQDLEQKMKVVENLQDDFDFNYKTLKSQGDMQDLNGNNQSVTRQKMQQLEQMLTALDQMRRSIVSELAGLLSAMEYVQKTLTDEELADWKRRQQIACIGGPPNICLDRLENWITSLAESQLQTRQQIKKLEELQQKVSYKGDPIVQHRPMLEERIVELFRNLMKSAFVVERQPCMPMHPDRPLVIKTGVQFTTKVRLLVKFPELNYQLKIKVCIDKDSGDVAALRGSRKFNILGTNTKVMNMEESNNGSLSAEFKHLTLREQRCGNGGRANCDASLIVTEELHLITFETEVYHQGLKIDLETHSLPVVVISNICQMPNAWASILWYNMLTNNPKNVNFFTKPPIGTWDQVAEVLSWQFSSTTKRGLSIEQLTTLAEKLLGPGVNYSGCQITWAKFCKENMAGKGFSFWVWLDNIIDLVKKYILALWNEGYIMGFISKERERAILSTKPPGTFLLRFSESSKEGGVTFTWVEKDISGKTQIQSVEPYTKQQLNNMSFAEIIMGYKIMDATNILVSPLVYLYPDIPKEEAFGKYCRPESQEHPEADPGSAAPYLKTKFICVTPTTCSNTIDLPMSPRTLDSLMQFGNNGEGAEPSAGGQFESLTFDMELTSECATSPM
Chain of Bile acid receptor (Homo sapiens) (Q96RI1 whole entry, looked up): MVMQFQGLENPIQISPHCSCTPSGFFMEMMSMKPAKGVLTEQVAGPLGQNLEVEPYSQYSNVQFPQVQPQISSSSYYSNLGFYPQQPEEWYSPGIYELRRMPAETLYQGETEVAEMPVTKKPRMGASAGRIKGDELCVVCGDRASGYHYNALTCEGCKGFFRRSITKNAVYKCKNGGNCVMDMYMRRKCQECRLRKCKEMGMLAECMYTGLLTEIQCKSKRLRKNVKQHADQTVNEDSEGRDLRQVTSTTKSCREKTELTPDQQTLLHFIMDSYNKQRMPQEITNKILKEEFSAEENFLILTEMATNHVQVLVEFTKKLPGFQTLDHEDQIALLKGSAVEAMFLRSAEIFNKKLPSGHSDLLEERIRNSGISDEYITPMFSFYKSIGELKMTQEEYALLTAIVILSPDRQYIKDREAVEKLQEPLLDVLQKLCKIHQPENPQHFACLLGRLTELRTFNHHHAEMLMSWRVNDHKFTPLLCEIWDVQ

As to `COc1ccc([N+](=O)[O-])cc1N`, the compound was classed as inactive in experiment [1], in [2], in experiment [3], in [4], in [5] and in [6]. The compound was called inactive in [7], in experiment [8], in experiment [9], in experiment [10], in experiment [11] and in experiment [12]. Moreover, the result in experiment [13], in experiment [14], in [15], in [16], in [17] and in experiment [18] was inactive. Besides, the result in [19] and in [20] was inactive.
A word on the AC50: it is the midpoint of the concentration-response curve, whichever way the signal moves. `CC[C@H](c1ccc(O)cc1)[C@@H](CC)c1ccc(O)cc1`: the call in [1], in experiment [2], in [3], in [4], in experiment [5] and in [6] was inactive. The outcome in experiment [8], in experiment [9], in experiment [10], in [11], in experiment [12] and in [14] was inactive. Besides, the compound was called inactive in experiment [15], in [16], in experiment [17], in [18], in [19] and in experiment [20]. The concentration at half-maximal activity (AC50) in experiment [2] was 11.1 µM (active); in [4], 11.1 µM (active) and 17.2 µM (active); in [10], 11.1 µM (active); in experiment [13] it was 3.02 µM (active) [middle of 4 runs].
For the compound `CCCOC(=O)c1ccc(O)cc1`, the outcome in experiment [1], in experiment [2], in experiment [3], in experiment [4], in experiment [5] and in experiment [6] was inactive. Moreover, the result in experiment [7], in experiment [8], in experiment [9], in experiment [10], in experiment [11] and in experiment [12] was inactive. Also, the compound was classed as inactive in [14], in experiment [15], in experiment [16], in experiment [17], in experiment [18] and in experiment [19]. Further, in experiment [20], the outcome was inactive. The concentration at half-maximal activity (AC50) in experiment [7] was 176 µM (active); in [10], 100 µM (active); in experiment [12], 142 µM (active); in experiment [13], 34.2 µM (active) and 60 µM (active); in [14] it was 77.5 µM (active); in experiment [15] it was 128 µM (active). Besides, the results for the AC50 in experiment [18] and in experiment [20] were 26.4 µM (active) and 162 µM (active), respectively.
As to `CCCCC(CC)COC(=O)CCCCC(=O)OCc1ccccc1` (configuration not stated), the call in experiment [1], in experiment [2], in [3], in experiment [4], in [5] and in experiment [6] was inactive. Moreover, the call in [7], in [8], in experiment [9], in [10], in experiment [11] and in experiment [12] was inactive. For the same compound, the result in experiment [14], in experiment [15], in experiment [16], in experiment [17], in experiment [18] and in experiment [19] was inactive. Also, the compound was classed as inactive in [20]. Further, the AC50 in experiment [13] was 12.4 µM (active).
`Cc1ccc(S(=O)(=O)O)c(C)c1`: the result in [1], in [3], in [4], in [5], in experiment [7] and in [8] was inactive. The compound was called inactive in experiment [9], in [10], in experiment [11], in experiment [12], in [13] and in experiment [14]. For the same compound, the outcome in experiment [16], in experiment [17], in [18], in experiment [19] and in [20] was inactive. The AC50 in [13] was 27.3 µM (active).
